According to PubChem BioAssay AID1851 (National Center for Advancing Translational Sciences (NCATS), 2009):
Out of some 16,000 compounds screened, about 5,100 (32%) were called active. About 25% were inconclusive and are not listed. Calls come from the whole dose curve; as a rule, active = well fitted curve in the direction sought with a large enough effect; inconclusive = small, poorly fitted or top-dose-only effect, or effect the other way; inactive = no such curve, though single readings can be large or run the other way. Some of the results follow.

These compounds were tested against Cytochrome P450 3A4 (Homo sapiens) (UniProt P08684) (assay: Cytochrome panel assay with activity outcomes). Settings: recombinant CYP, pro-luciferin dealkylation, luminescence, p450-cyp3a4; series mostly up to 57.1 µM; activity, negative = inhibition: at the top concentration.
% is set by controls: 0 for no effect and ±100 for the full control effect.

Sequence of Cytochrome P450 3A4 (Homo sapiens) (P08684 whole entry, looked up): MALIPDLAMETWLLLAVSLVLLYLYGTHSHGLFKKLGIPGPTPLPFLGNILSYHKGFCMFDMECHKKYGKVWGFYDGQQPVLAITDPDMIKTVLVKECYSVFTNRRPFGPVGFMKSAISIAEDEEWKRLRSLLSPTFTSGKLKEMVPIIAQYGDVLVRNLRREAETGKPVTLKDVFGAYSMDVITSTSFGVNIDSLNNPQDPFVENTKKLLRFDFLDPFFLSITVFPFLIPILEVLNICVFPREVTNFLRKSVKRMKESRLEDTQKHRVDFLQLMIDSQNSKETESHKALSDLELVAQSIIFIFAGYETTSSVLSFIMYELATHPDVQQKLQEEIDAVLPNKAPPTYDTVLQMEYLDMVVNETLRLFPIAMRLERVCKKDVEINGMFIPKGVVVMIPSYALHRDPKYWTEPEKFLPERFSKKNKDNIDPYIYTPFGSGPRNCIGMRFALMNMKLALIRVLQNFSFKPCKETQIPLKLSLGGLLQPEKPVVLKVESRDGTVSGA

SMILES	activity, negative = inhibition	AC50
CC(=O)OC[C@@H]1O[C@H](C/C=N\O[C@@H]2O[C@H](COC(C)=O)[C@@H](OC(C)=O)[C@H](OC(C)=O)[C@H]2OC(C)=O)C=C[C@@H]1OC(C)=O	-25.4% [at 11.4 µM] (inactive)	–
CCC(=O)Nc1ccc2c(c1)C(=O)c1ccccc1C2=O	–	7.08 µM (active)
CC1CCN(CCCn2c(=S)[nH]c3ccc(N4CCOCC4)cc3c2=O)CC1	-10.7% (inactive)	–
COc1ccc(/C=C(/NC(C)=O)C(=O)O)cc1	4.62% [at 2.29 µM] (inactive)	–
CCOC(=O)CCN1C(=O)[C@H]2[C@H]3[C@H](O)[C@H](O)C/C(=N/OCC(C)C)[C@@H]3CC[C@@H]2C1=O	-27.7% [at 11.4 µM] (inactive)	–
N/C(=N\O)C1COc2ccccc2O1 (stereo unspecified)	-12.1% (inactive)	–
O=C(Nc1cccc2ncccc12)c1ccc(-c2ccc(Br)cc2)o1	–	2.82 µM (active)
CC(=O)N1CCC2(CCCN(c3ccccn3)C2)CC1	-26.5% (inactive)	–
Cc1ccc(C2C(=O)N(C3CCCC3)CC(=O)N2CC2COc3ccccc3O2)cc1 (stereo unspecified)	–	3.98 µM (active)
CCOC(=O)N/N=C1/C[C@@H](O)[C@@H](O)[C@@H]2[C@@H]3C(=O)N(Cc4ccccc4)C(=O)[C@H]3CC[C@H]12	-22% [at 11.4 µM] (inactive)	–
COc1ccc(C(=O)NC2(C(F)(F)F)C(=O)Nc3c2c(=O)[nH]c(=O)n3CCc2ccc(OC)c(OC)c2)cc1 (stereo unspecified)	-10.4% (inactive)	–
O=S(=O)(Nc1ccc2c(c1)OCCO2)c1cccc2cccnc12	–	15.8 µM (active)
COc1ccc2c(c1)CCc1c(C(=O)N3CCCCCC3)noc1-2	–	14.1 µM (active)
CCC(=O)NC(NC(=O)CC)C(Cl)Cl	-2.18% (inactive)	–
Cn1c(CN2CCCCC2)nc2cc(NC(=O)c3ccc(Cl)cc3)ccc21	–	15.8 µM (active)
O=C(N/N=C/C=C/c1ccccc1)c1cc2c(ccc3ccccc32)o1	-11.9% (inactive)	–
COc1ccccc1-c1nc(NCc2ccccc2)c2ccccc2n1	–	3.98 µM (active)
COc1ccc(-c2cc(=O)c3c(O)cc(O)cc3o2)cc1	–	2.51 µM (active)
O=C(c1ccc(Cl)cc1)N1CCCC(c2ccccc2)=N1	13% [at 2.29 µM] (inactive)	–
O=C(CN1CCN(S(=O)(=O)c2ccc(F)cc2)CC1)Nc1ccc(Cl)c(C(F)(F)F)c1	–	5.01 µM (active)
CC(C)(C)c1ccc(C(=O)NCc2ccc(Cl)cc2)cc1	-23.4% (inactive)	–

SMILES	activity, negative = inhibition	AC50
CCOC(=O)c1ccccc1Oc1c(F)c(F)nc(NCCO)c1F	-28.7% (inactive)	–
Cc1cc(NCCO)c2ccccc2n1	-18.2% (inactive)	–
O=C(Nc1nn[nH]n1)c1nc(-c2ccccc2)cc(=O)[nH]1	-3.85% [at 11.4 µM] (inactive)	–
COc1cc(C)c(Br)cc1S(=O)(=O)NCc1ccccc1	-0.507% (inactive)	–
Cc1c(C(=O)Nc2ccc(OCc3ccccc3)cc2)cccc1[N+](=O)[O-]	15.6% (inactive)	–
CCCC(=O)NNC(=O)Nc1ccccc1	-11.8% [at 2.29 µM] (inactive)	–
O=C(c1csnn1)N1CCC2(CCN(Cc3nccs3)CC2)CC1	19.9% (inactive)	–
CCn1c(-c2ccccc2Cl)nn(CC(=O)Nc2ccccc2OC)c1=S	–	12.6 µM (active)
O=C(CCl)Nc1ccc(Oc2cnc3ccccc3n2)cc1	–	14.1 µM (active)
Cc1nn(-c2ccccc2)c2c1C(=O)N(Cc1ccccc1)C(=O)C(C)(C)C2	1.57% [at 2.29 µM] (inactive)	–
O=C(O)CCCSc1nc2ccccc2s1	-9.94% [at 11.4 µM] (inactive)	–
COCCNc1ncnc2ccc(-c3cccc(OC)c3)cc12	–	12.6 µM (active)
CC(C)Cc1nc(N2CCN(C(=O)c3ccccc3)CC2)c(C#N)c2c1CCC2	20.1% (inactive)	–
Cc1nc2sc(C#N)c(N)c2c2c1CCCC2	–	14.1 µM (active)
Nc1ncnc2c1ncn2[C@H]1O[C@@H](C(=O)OCCO)[C@@H](O)[C@H]1O	-12.9% [at 11.4 µM] (inactive)	–
CN(C)c1ncc2nc(-c3ccccc3)c(=O)n(C3CC3)c2n1	-24.9% (inactive)	–
CCCCNC(=O)NS(=O)(=O)c1ccc(C(=O)OC(C)C)o1	1.1% (inactive)	–
Cc1ccc(S(=O)(=O)O[C@@H]2[C@H]([C@@H]3COC(C)(C)O3)O[C@H]3OC(C)(C)O[C@@H]32)cc1	-4.72% [at 11.4 µM] (inactive)	–
CC(C)(C)C(=O)N1CCc2cc(-c3csc(N)n3)ccc21	–	8.91 µM (active)
Nc1nc(-c2cc(-c3cccc4ccccc34)nc(N)n2)cc(-c2cccc3ccccc23)n1	6.26% [at 11.4 µM] (inactive)	–
N[C@@H](Cc1cc(-c2ccc(Cl)cc2Cl)cc(CP(=O)(O)O)c1O)C(=O)O	-5.32% (inactive)	–

SMILES	activity, negative = inhibition	AC50
CCC1CCCCN1Cc1cc(OC)c(O)c([N+](=O)[O-])c1 (stereo unspecified)	-10.2% (inactive)	–
COCCn1c(C)cc2c(c1=O)C(c1ccccc1F)C(C#N)=C(N)O2 (stereo unspecified)	–	5.62 µM (active)
O=C(c1ccco1)N1CCN(c2cc(=O)n(C3CCCCC3)c(=O)[nH]2)CC1	-12.1% (inactive)	–
CNC(=S)NNC(=O)COc1ccccc1C	-15% (inactive)	–
C=C(C)COc1ccc2c(c1)CCC1C2CC[C@]2(C)C(=O)/C(=N/O)CC12 (stereo partly specified)	1.68% [at 11.4 µM] (inactive)	–
O=C1c2cccc3c(Cl)ccc(c23)C(=O)N1O	-15% [at 11.4 µM] (inactive)	–
Cc1noc(C)c1-c1nc(Nc2ccc(F)cc2)c2ccccc2n1	-19.8% (inactive)	–
O=C(/C(=C/c1ccc(Cl)cc1)c1nc2ccccc2[nH]1)c1ccccc1	–	3.55 µM (active)
COc1ccc(CNc2ncncc2-c2cccc(NS(C)(=O)=O)c2)c(OC)c1	–	0.251 µM (active)
Cc1ccnc(NC(=O)c2cccc(NC(=O)COc3ccccc3)c2)c1	-4.8% [at 2.29 µM] (inactive)	–
Cc1nc2cnc(N3CCN(C)CC3)nc2n(C)c1=O	-13.9% (inactive)	–
CCNc1ncc2nc(-c3ccccc3)c(=O)n(Cc3cccc(OC)c3)c2n1	–	10 µM (active)
Cc1ccc(Sc2nc(-c3ccccc3)ccc2C#N)cc1	–	20 µM (active)
CC1=CC(C)(C)Nc2ccc(CSc3ccccc3)cc21	–	3.98 µM (active)
Cc1cc(OC(=O)c2ccccc2Br)cc(=O)n1C	-13.2% [at 11.4 µM] (inactive)	–
O=C(O)c1cccc2cccc(-c3cccc4cccc(C(=O)O)c34)c12	-5.55% [at 11.4 µM] (inactive)	–
Cc1cccc(CNc2ccnc(-c3ccoc3)n2)c1	–	1 µM (active)
N=C(N)SCC(=O)O	-3.45% [at 11.4 µM] (inactive)	–
CC(=O)NC(NC(C)=O)c1ccc(Br)cc1	8.11% (inactive)	–
